From PubChem BioAssay (NCATS)
Records with an inconclusive call do not appear. The source made the active and inactive calls. The call rests on the fitted dose curve; in most records, active means well fitted inhibition curve with a large enough effect; inconclusive means small, poorly fitted or top-dose-only effect; inactive means flat fitted curve, though single readings scatter.

Assay: qHTS for Inhibitors of Plasmodium falciparum (7G8) proliferation (AID 504316); further: nearly all actives have a fitted effect of over 65% in size;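 on activity change, negative = inhibition: 0% = DMSO vehicle and -100% = 0.29 µM artemisinin full kill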
Conditions: P. falciparum 7G8 in erythrocytes, SYBR Green DNA, 72 h; series mostly up to 6.7 µM; activity change, negative = inhibition: at the top concentration
Source text: Plasmodium falciparum is a virulent malarial parasite that kills 1-2 million people worldwide each year. Malaria not only inflicts tremendous suffering and morbidity on the human population, but has dramatically influenced the course of civilization with profound sociological and economic implications (Shah, S. 2010). Transmitted by mosquitoes, the sporozoite form of the parasite enters the blood stream to infect hepatocytes, where they become merozoites that infect red blood cells (erythrocytes). Within erythrocytes, merozoites begin a […] cycle of growth and division, after which the parasite is released to infect new red blood cells. Gametocytes, which form within erythrocytes as well, circulate in the bloodstream and are ingested by the mosquito, thereby completing the life cycle (see CDC website). To profile malarial lines for differential chemical responses and to identify inhibitors of malarial growth, an assay that measures P. falciparum growth and replication within erythrocytes was employed. This assay uses a DNA binding fluorescent dye (SYBR Green) to detect parasite DNA following cell lysis. Because mature erythrocytes lack DNA, only Plasmodium-derived DNA is detected. The P. falciparum line cp250, derived from a malarial isolate from Cambodia, (Mu, J., et al. 2010) was added to the panel of lines, Dd2, HB3, 7G8 and GB4 in this study. Laboratory of Assay Development and Screening Technology [ADST] and NIH Chemical Genomics Center [NCGC] Boston University, Chemistry Department, Center for Chemical Methodology and Library Development [CMLD-BU] NIH National Institute of Allergy and Infectious Diseases [NIAID]
ADST Assay Protocol Summary: The 1536-well SYBR Green viability assay was based on the method of Bennett et al (2004) and described previously in 1536-well format (Yuan J., et al. 2009). For screening 3 ul culture medium was dispensed into 1536 well black clear bottom plates (Aurora Biotechnologies) using a Multidrop Combi (Thermo Fisher Scientific Inc.), 23 nL compounds in DMSO were added by a pin transfer (Cleveland, P.H. and Koutz, P.J, 2005) using a pin tool-based delivery system (Kalypsys), and 5 ul of erythrocytes infected with P. falciparum one of five lines (cp250, Dd2, HB3, 7G8 or GB4, 0.3% parasitemia, 2.5% hematocrit final concentration) were added. The plates were incubated at 37C in a humidified incubator in 5% CO2 for 72 h, and 2 ul lysis buffer (20 mM Tris HCl, 10 mM EDTA, 0.16% saponin, 1.6% triton X, 10X SYBR Green I (supplied as 10,000X final concentration by Invitrogen) was added to each well. The plates were mixed for 25 sec with gentle shaking and incubated overnight at room temperature in the dark. The following morning, fluorescence intensity at 485(14) nm excitation and 535(25) nm emission wavelengths was measured on an EnVision (Perkin Elmer) plate reader. Plate reads were normalized relative to the control inhibitor (0.29 uM artemisinin) and vehicle (DMSO) wells present on each plate and then corrected by an algorithm using vehicle-only control plates at the beginning and end of the compound plate stack. References Shah, S. (2010). The Fever: how malaria has ruled humankind for 500,000 years. New York, Sarah Crichton Books. CDC web site, http://www.cdc.gov/malaria/about/biology/index.html Mu, J., Myers, R.A., Jiang, H., Liu, S., Ricklefs, S., Waisberg, M., Chotivanich, K., Wilairatana, P., Krudsood, S., White, N.J., et Plasmodium falciparum genome-wide scans for positive selection, recombination hot spots and resistance to antimalarial drugs Nature Genetics 2010, 42, pp 268-271 Bennett TN, Paguio, M., Gligorijevic, B., Seudieu, C., Kosar, A. D., Davidson, E., and Roepe, P. D. Novel, rapid, and inexpensive cell-based quantification of antimalarial drug efficacy Antimicrobial Agents Chemother. 2004, 48(5): pp 1807-10 Yuan J, Johnson RL, Huang RL, Wichterman J, Jiang HY, Hayton K, Fidock DA, Wellems TE, Inglese J, Austin CP, Su XZ. […]
Potency means the concentration at half of the fitted maximal effect.

Row | SMILES | activity change, negative = inhibition | Potency
1 | COC(=O)N1C2=C(c3ccccc3[C@@H]1CC(=O)O)[C@@H]1O[C@@H](C2)c2ccccc21 | -1.67% (inactive) | –
2 | O=C1[C@@H]2[C@H]3[C@H](O)[C@H](O)CC(=NOC[C@@H](O)COCc4ccco4)[C@H]3CC[C@H]2C(=O)N1C[C@@H]1CCCO1 | 12.2% (inactive) | –
3 | COC(=O)C1=C(C)N(Cc2ccccc2)C(=NCc2cc(OC)c(OC)c(OC)c2)NC1CCc1ccccc1 (stereo not given) | – | 1.51 µM (active)
4 | CCCCc1cc2c(cn1)=C(OC(=O)c1cnc3ccccc3n1)C(C)(OC(=O)CC)C(=O)C=2 (stereo not given) | – | 1.69 µM (active)
5 | COC(=O)C(C(C)=O)[C@@H](NC(=O)OC(C)(C)C)c1ccccc1 (stereo not given in full) | 0.087% (inactive) | –
6 | CC1(C)O[C@H]2O[C@H]([C@H](O)CON=C3[C@H]4CCn5c(=O)n(-c6ccccc6)c(=O)n5[C@@H]4[C@H](O)[C@@H]4O[C@H]34)[C@H](O)[C@@H]2O1 | -4.53% (inactive) | –
7 | COC(=O)CC(Oc1c(C)n(C)c2ccccc2c1=O)c1ccccc1 (stereo not given) | -18.2% (inactive) | –
8 | COC(=O)N[C@H](CC(C)=O)c1ccccc1 | 3.04% (inactive) | –
9 | OC[C@H]1O[C@H](C#Cc2ccc(F)cc2F)C=C[C@H]1O | 13.4% (inactive) | –
10 | C=CCOC(=O)N[C@@H](c1ccccc1)[C@@H](C)[N+](=O)[O-] | 6.37% (inactive) | –
11 | C=CCN1c2ccccc2[C@]23CCC(=O)N(CC4CC4)C2=NC(C(=O)OC)=C(C(=O)OC)[C@H]13 | -8.46% (inactive) | –
12 | CCOC(=O)NN=C1C[C@@H](O)[C@@H](O)[C@@H]2[C@H]3C(=O)N(Cc4ccccc4)C(=O)[C@@H]3CC[C@@H]12 | -1.31% (inactive) | –
13 | COC(=O)C1=C(C(=O)OC)[C@@H]2N(Cc3ccccc3)c3ccccc3[C@@]23C[C@@H](C(=O)OC)N(C(=O)Nc2ccccc2F)C3=N1 | -13.8% (inactive) | –
14 | CC(C)(C)Nc1oc(-c2ccccc2)nc1-c1ccc(C(F)(F)F)cc1 | -15.2% (inactive) | –
15 | COCCN1C(=NCC(C)C)NC(c2ccccc2)C(C(=O)OC)=C1C (stereo not given) | 0.0026% (inactive) | –
16 | CCN1C(=NCC(C)C)N[C@@H](CCc2ccccc2)[C@H](C(=O)OC)[C@H]1C | 12.2% (inactive) | –
17 | CCN1C(=NCCCCO)NC(c2cccc(C(F)(F)F)c2)C(C(=O)OC)=C1C (stereo not given) | -11.9% (inactive) | –
18 | CCC(=O)N1C2=C(c3ccccc3[C@@H]1CC(=O)Nc1ccc3ccccc3c1)[C@H]1C(=O)N(c3ccccc3)C(=O)[C@@H]1[C@H](C)C2 | – | 1.51 µM (active)
19 | C=CC[C@@H]1C=C[C@H](ON=C(C)CCN2CCCc3nc(C)c(C)cc32)[C@H](CO)O1 | – | 0.0757 µM (active)
20 | COC1=C[C@H](C(=O)NCCNC(C)=O)[C@H](C)[C@@H](c2ccccc2)CC1=O | 4% (inactive) | –

Row | SMILES | activity change, negative = inhibition | Potency
21 | N#CCCN(CC#Cc1ccccc1)OCc1ccccc1 | 0.128% (inactive) | –
22 | COc1ccc2c(c1)c(CC(=O)NCc1ccc3c(c1)OCO3)c(C)n2C(=O)c1ccc(Cl)cc1 | -8.25% (inactive) | –
23 | COCCN1C(=O)NC(c2cccc(F)c2)C(C(C)=O)=C1C (stereo not given) | 6.98% (inactive) | –
24 | C=CCN1C=C2C(=O)C(C)(OC(=O)c3ccco3)C(=O)C(C=C)=C2C=C1C1CC1 (stereo not given) | 4.27% (inactive) | –
25 | COc1cc(O)c(C(=O)C=Cc2ccc3c(c2)OCO3)c(OC)c1 | -19% (inactive) | –
26 | C[C@H](ON=C1[C@H]2CCn3c(=O)n(-c4ccccc4)c(=O)n3[C@@H]2[C@H](O)[C@@H]2O[C@H]12)c1cn([C@H](CO)Cc2ccccc2)nn1 | 4.43% (inactive) | –
27 | C=CCOC(=O)N[C@H](C(C(=O)OC)=C(C)NCc1ccccc1)c1ccc(Br)cc1 | 6.89% (inactive) | –
28 | C[C@H]1C(C(=O)N2CCCC2)=Cc2[nH]c(=O)[nH]c2C=C1c1ccccc1 | -2.66% (inactive) | –
29 | COc1cccc([C@H]2Oc3ccc(OC)cc3C(=NOC[C@@H](C)[C@H](OCc3ccccc3)C(C)C)[C@H]2O)c1 | -16.3% (inactive) | –
30 | C=CCOC(=O)C(C(C)=O)[C@@H](NC(=O)OC)c1ccc(F)cc1 (stereo not given in full) | 0.853% (inactive) | –
31 | CC1(OC(=O)C2CCCC2)C(=O)C=C2C=C(c3ccsc3)N(C3CC3)C=C2C1=O (stereo not given) | 7.15% (inactive) | –
32 | CC(=O)OC[C@H]1O[C@H](CC=NO[C@@H](C)c2cn([C@H](CO)Cc3ccccc3)nn2)C=C[C@@H]1OC(C)=O | -10.1% (inactive) | –
33 | CCN1C(=O)N[C@@H](c2ccccc2)[C@@H](C(=O)OC)[C@H]1C | – | inactive
34 | CCCCCC1=CC2=C(C(=O)OC)C(c3ccccc3)NC(=O)N2CC1 (stereo not given) | -13.8% (inactive) | –
35 | COC(=O)C1=C(C(=O)OC)[C@@H]2N(C)c3ccccc3[C@@]23C[C@@H](C(=O)OC)N(C(=O)c2ccc(Br)cc2)C3=N1 | – | inactive
36 | CC(CCC(=O)OC[C@H]1O[C@H](C#Cc2ccccc2)C=C[C@H]1Oc1ccc(C)cc1)=NOC[C@@H](O)[C@H]1O[C@@H]2OC(C)(C)O[C@H]2[C@@H]1O | -15.2% (inactive) | –
37 | CC(CCC#N)[N+](=O)[O-] (stereo not given) | 7.51% (inactive) | –
38 | COC(=O)CC1c2ccccc2C(Cc2ccc(OC)cc2)C(C)N1C(=O)OC (stereo not given) | – | inactive
39 | O=P1(O)Oc2c(c(-c3ccccc3)cc3ccc4ccccc4c23)-c2c(-c3ccccc3)cc3ccc4ccccc4c3c2O1 | -1.84% (inactive) | –
40 | CCc1cc2c(nc1CC)CCN(CCC(C)=NO[C@H](C)c1cn([C@H](CO)Cc3ccccc3)nn1)C2 | – | 1.51 µM (active)
